Screening data: PubChem BioAssay, The Scripps Research Institute Molecular Screening Center
Shown are actives, neighbours in structure and some others; about 2.9% of the full set was active somewhere.
KLK7 zymogen act: activators of human kallikrein-7 zymogen; purified proKLK7, EDANS-DABCYL substrate fluorescence; 100% is mature enzyme control, 0% vehicle; AID 652039; hit rate 0.9% among 370,000; activation, % at 7 µM;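 active means activation above the mean of all tested compounds plus 3 SD, computed per campaign excluding outliers beyond control limits, cut at about 13% in these data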
PLC-beta3 inh: PLC-beta3 (human) inhibition, primary screen; Purified PLC-beta3, fluorogenic substrate, fluorescence; inhibition, % at 12.2 µM; hit rate 0.18% among 370,000;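 further: 0% = median of compound wells on plate and 100% = full blocker control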
PLC-gamma1 inh: PLC-gamma1 (human) inhibition, primary screen | purified PLC-gamma1, fluorogenic substrate, fluorescence | inhibition, % at 12.2 µM | hit rate 0.84% among 370,000; in the data active means inhibition above about 9.5%
Target sequence (P19174 whole entry, looked up): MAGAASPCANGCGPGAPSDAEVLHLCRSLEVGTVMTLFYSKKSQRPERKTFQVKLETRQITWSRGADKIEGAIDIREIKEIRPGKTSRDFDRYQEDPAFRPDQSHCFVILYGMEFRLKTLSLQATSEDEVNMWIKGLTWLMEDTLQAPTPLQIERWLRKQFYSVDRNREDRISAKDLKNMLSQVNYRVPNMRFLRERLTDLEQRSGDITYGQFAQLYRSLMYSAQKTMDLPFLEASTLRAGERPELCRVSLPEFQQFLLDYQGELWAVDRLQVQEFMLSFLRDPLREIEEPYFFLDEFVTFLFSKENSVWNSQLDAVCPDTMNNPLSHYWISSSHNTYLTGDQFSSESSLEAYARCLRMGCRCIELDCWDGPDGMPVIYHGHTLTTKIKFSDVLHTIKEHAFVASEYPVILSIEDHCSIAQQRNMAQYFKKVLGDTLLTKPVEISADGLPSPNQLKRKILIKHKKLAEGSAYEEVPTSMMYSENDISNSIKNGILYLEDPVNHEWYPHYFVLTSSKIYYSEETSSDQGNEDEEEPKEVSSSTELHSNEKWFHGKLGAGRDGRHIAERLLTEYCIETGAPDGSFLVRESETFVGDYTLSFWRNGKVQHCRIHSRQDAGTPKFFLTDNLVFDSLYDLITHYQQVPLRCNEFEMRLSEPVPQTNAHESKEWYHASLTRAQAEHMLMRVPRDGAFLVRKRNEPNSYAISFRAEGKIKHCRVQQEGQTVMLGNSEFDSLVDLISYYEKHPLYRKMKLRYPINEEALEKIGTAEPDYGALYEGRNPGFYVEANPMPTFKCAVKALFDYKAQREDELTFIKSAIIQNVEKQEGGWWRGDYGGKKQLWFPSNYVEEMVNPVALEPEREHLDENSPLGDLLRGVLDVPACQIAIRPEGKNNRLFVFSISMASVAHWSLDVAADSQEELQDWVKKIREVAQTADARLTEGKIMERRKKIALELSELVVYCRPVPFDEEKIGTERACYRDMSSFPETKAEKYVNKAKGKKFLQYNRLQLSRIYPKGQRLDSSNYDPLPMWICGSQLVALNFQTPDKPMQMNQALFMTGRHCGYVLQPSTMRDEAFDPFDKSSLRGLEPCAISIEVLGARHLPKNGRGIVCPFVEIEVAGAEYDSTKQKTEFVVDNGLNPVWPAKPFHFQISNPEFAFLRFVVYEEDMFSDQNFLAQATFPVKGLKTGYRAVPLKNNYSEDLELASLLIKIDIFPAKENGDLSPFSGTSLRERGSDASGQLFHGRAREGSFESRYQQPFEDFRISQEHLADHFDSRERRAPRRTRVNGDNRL
ADAM17 inh: inhibits human ADAM17 | hit rate 0.83% among 370,000 | P78536 | recombinant ADAM17, EDANS/DABCYL FRET peptide cleavage | inhibition, % at 6.95 µM;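 active means inhibition above the mean of compounds lying between control limits plus 3 SD, set per campaign, cut at about 8.5% in these data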;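 further: 0% = DMSO-only wells as the low control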
ADAM10 inh: inhibits human ADAM10; O14672; recombinant ADAM10, EDANS/DABCYL FRET peptide cleavage, 3 h; inhibition, % at 7 µM; hit rate 0.62% among 370,000;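 active means inhibition above a per-campaign cutoff equal to the mean of compounds falling between control-based bounds plus 3 SD, cut at about 20% in these data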;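 further: 0% = DMSO wells while the 100% control is not disclosed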
PLCgamma1 ctr: PLC-gamma1 inhibition, counter-screen for PLC-beta3 hits. hit rate 3.1% among 3,300. shares compounds with PLC-gamma1 inh. purified PLC-gamma1, fluorogenic substrate, fluorescence. inhibition, % at 12.3 µM; in the data active means inhibition above about 9.5%
PLCbeta3 conf: confirmation of human PLC-beta3 inhibitors; purified PLC-beta3, fluorogenic substrate fluorescence; shares compounds with PLC-gamma1 inh; inhibition, % at 12.3 µM; hit rate 1% among 3,300; AID 743261
Numbers without * were called inactive; · = not tested or not shown. Unless noted, no stated cut-off is given here; in the data, active means inhibition above about 11%; inactive means the rest.

SMILES	KLK7 zymogen act	PLC-beta3 inh	PLC-gamma1 inh	ADAM17 inh	ADAM10 inh	PLCgamma1 ctr	PLCbeta3 conf
NC(=O)c1ccc(F)cc1	0	1	-1	-5	-3	·	·
COc1ccc(CN2CCOCCOCCOCC2)cc1	0	13*	8	-2	4	7	4
O=C(Nc1cccnc1)C12CC3CC(CC(C3)C1)C2	0	11*	2	5	6	-9	-3
CCOC(=O)N1CCN(C(=O)c2ccc(Cn3c(=S)[nH]c4cc5c(cc4c3=O)OCO5)cc2)CC1	0	4	12*	3	17	4	1
Cc1ccc(NS(=O)(=O)c2c(F)cc(F)c(Cl)c2F)cc1S(=O)(=O)N1CCOCC1	0	10	9.8*	5	8	-2	-3
O=S(=O)(c1ccccc1)c1cnn(-c2ccccc2)c1-c1ccc(Cl)cc1	0	20*	1	6	14	1	17*
CC(C)(C)OC(=O)N1CCC(N[C@@H](Cc2c[nH]c3ccccc23)C(=O)NCC(c2ccccc2)c2ccccc2)(C(=O)NC2CCCCC2)CC1	·	2	0	6	14	·	·
CCOc1cc(/C=N\NC(=O)Cn2nnc3ccccc32)ccc1O	-3	4	10*	0	-10	4	5
O=C(CN1CCOCC1)Nc1ccccc1NC(=O)C1CCN(c2ncccn2)CC1	0	-11	-7	-14	-26	·	·
COc1ccc(N2C(=O)C(Cl)=C(Nc3ccccc3O)C2=O)cc1	1	3	0	3	12	·	·
O=C(O)CC(C(=O)O)N1C(=O)/C(=C/C=C/c2ccco2)SC1=S (stereo unspecified)	1	-11	59*	-6	-10	52*	-15
Cc1cc(C(=O)N2CCCC(C(=O)c3cccc4ccccc34)C2)nc(C)n1 (stereo unspecified)	0	-1	10*	0	6	-2	-4
COc1ccc2sc(N(CCCN(C)C)C(=O)c3ccc(S(=O)(=O)N4CCCC4)cc3)nc2c1	0	7	12*	5	2	-4	-2
COc1ccc(CNc2cccc(C)n2)c(O)c1	1	-4	1	-1	-4	·	·
COC(=O)[C@H](CC(C)C)N1Cc2nnn(Cc3ccccc3)c2-c2ccccc2S1(=O)=O	-1	0	0	5	8	·	·
COC(=O)c1cc(-c2cccc3c2sc2ccccc23)c(=O)n2c1CCC2	-14	-5	41*	-9	-20	-35	-28
Cc1cc2n(n1)SC(Nc1cc(Cl)ccc1Cl)N2 (stereo unspecified)	1	3	1	2	18	·	·
COc1cc(OC)cc(C(=O)NC2CCN(Cc3nnnn3Cc3cccs3)CC2)c1	-1	5	12*	2	-4	1	-1
O=C(NCc1ccccc1)C1(CC2CC(c3ccccc3)=NO2)CCNCC1 (stereo unspecified)	0	3	3	0	1	·	·
Cc1cccc(CSc2ccc(-c3ccco3)nn2)c1	0	-6	-4	-2	-10	·	·
CCOC(=O)c1c(S(=O)(=O)N(C)C2CCCCC2)c(C)n(C)c1C	0	1	9.9*	-4	11	-4	0
O=C(COC(=O)c1cccc(S(=O)(=O)N2CCCCC2)c1)NC1CCCc2ccccc21 (stereo unspecified)	0	3	-1	-1	4	·	·
COc1ccc(S(=O)(=O)N2CCOCC2)cc1C(=O)NC1CCCCCC1	0	2	12*	1	4	-5	0
CC(=O)OC(C(=O)Nc1nccs1)c1ccccc1 (stereo unspecified)	0	-2	13*	-2	0	7	0
CC1=CC(C)(C)N(C(=O)CNC2CCCC2)c2cc(C)ccc21	0	3	2	-3	-4	·	·
SMILES	KLK7 zymogen act	PLC-beta3 inh	PLC-gamma1 inh	ADAM17 inh	ADAM10 inh	PLCgamma1 ctr	PLCbeta3 conf
O=C1NC(=O)/C(=C/c2ccccc2Cl)N1	0	0	5	1	3	·	·
COc1cccc(CN2CC(C(=O)NCCn3cccn3)CCC2=O)c1 (stereo unspecified)	0	-2	4	-3	-4	·	·
Nn1cnnc1SCC(=O)N(C1CCCCC1)C1CCCCC1	0	6	11*	-1	11	-5	-1
COc1cccc(NC(=O)N(Cc2cc3cc(C)cc(C)c3[nH]c2=O)CC2COCCO2)c1 (stereo unspecified)	0	10	11*	4	5	-7	-4
CCN=c1scc(C)n1/N=C/c1ccc(O)c(O)c1O	-1	-19	-8	5	3	·	·
CCn1cc(C(=O)NCc2cccc(F)c2)c(=O)c2cc(F)c(N3CCN(C(=O)c4ccco4)CC3)cc21	-3	-227	-179	-80	-249	·	·
Cc1cc(Nc2cc(Cl)cc(Cl)c2)nc(N)n1	0	-6	3	3	0	·	·
COc1ccc(S(=O)(=O)N2CCOCC2)cc1NC(=O)CCOc1ccc(C(C)(C)C)cc1	0	-1	-4	3	6	·	·
Cc1cccn2c(=O)c3cc(C(=O)NCC(C)C)sc3nc12	0	-80	-46	-66	-183	·	·
CC(C)(C)OC(=O)C[C@H]1C/C=C\C[C@@H](CC(=O)NCCO)C(=O)N[C@H](C(C)(C)C)COC1=O	-1	3	0	-1	-6	·	·
COC(=O)c1cc(-c2ccccc2)n(CCN)c1C	0	-3	-1	-7	1	·	·
N#CCCSCc1ccc(OCC(=O)O)cc1	0	10	9.9*	2	10	-3	0
Cc1c(C(=O)O)cccc1-c1ccc(C=O)o1	0	9	11*	1	-27	-6	-4
CC1CCN(c2nc(-c3ccc(F)cc3)cc(C(F)(F)F)n2)CC1	0	5	2	-2	10	·	·
Cc1ccc(-c2cc(C(=O)O)c3cc(Br)ccc3n2)o1	7	-52	-40	-12	-32	·	·
Cc1ccc(Nc2n[nH]c(C)c2[N+](=O)[O-])c(C)c1	1	2	9.6*	4	8	-3	-1
N#CCC(C(=O)c1cccnc1)c1ccccc1 (stereo unspecified)	0	11*	1	5	7	0	-6
c1ccc2c(c1)OC(CCCN1CCCCC1)c1ccccc1S2 (stereo unspecified)	0	4	11*	4	5	-4	1
O=C(NCCCO)NC12CC3CC(CC(C3)C1)C2	1	2	0	-5	-9	·	·
COc1ccc(-c2noc(CCC(=O)NCC3CCN(Cc4cccc(C)c4)CC3)n2)cc1	1	1	-1	-2	-3	·	·
